Measurements published in the supplement of paper PMC10338343.
± gives the standard deviation.

test system: MILI (PIWIL2) piRISC loaded with piRNA #1 (26 nt); assay: pre-steady-state target cleavage rate (min^-1); guide: piRNA #1 5'p-UGAGGUAGUAGGUUGUAUAGUAUCCA; MIWI and MILI are mouse PIWI proteins and EfPiwi is from a freshwater sponge; tags in brackets are library labels; higher = faster piRNA-guided slicing of the target; conditions: auxiliary factor: 500 nM mouse GTSF1
Procedure, shortened: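 At 33 °C in HEPES–potassium acetate buffer, a transcribed, DNA-blocked target RNA library […] was exposed for 0–8 or 0–960 min to 1 nM active affinity-purified piRISC carrying a single synthetic guide, with or without 500 nM GTSF1 partner protein. Uncleaved targets were sequenced and normalised to depth and to weakly complementary targets. With three trials pooled and k3 capped at 0.0001 min^-1, a burst-and-steady-state fit produced the pre-steady-state cleavage rate.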
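Further: 1 nM active piRISC with 0.1 nM target library at 33 °C single turnover.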

| Sequence | pre-steady-state target cleavage rate |
| --- | --- |
| GGAGACCUAUGAUAACAUCCUACUUCCUCA | 0.00421 ± 0.0027 |
| GGAGUGGAUACUAUAAACCUACUACCUCA | 0.0206 ± 0.0043 |
| GGAGACCUUACUAUACUACCUACUACCUGA | 0.105 ± 0.014 |
| GGAGACCUAUCUAUACAACCUAGAUCCUCA | 0.0047 ± 0.0021 |
| GGAGACCUAUGAAUACAUGCUACUACCUCA | 0.00268 ± 0.0026 |
| GGAGACGAUACUAUACAACCUACCUACCUCA | 0.131 ± 0.011 |
| GGAGACCUUACUAUACAACCUACAUGGAGA [g8:g22:cont:t1A] | 0.00299 ± 0.0029 |
| GGAGACCUAACUAUACAACCUACUCCCUCA | 0.0941 ± 0.022 |
| GGAGACCUAUGAUAUGUUCCUACUACACUCA | < 0.0001 |
| GGAGACCUAACUAUAGAACCUACUACCACA | 0.0663 ± 0.019 |
| GGAGACCUAUGAUAACAAGCUACUACCUCA | 0.0133 ± 0.0028 |
| GGAGACCUAUGAUAUGUACCAACUAGCUCA | < 0.0001 |
| GGAGACCUAUCUAUACAACUACUACCUCA | 0.00292 ± 0.0024 |
| GGAGACCUUUCUAUACAACCUACUUCCUCA | 0.0321 ± 0.0062 |
| GGAGACCUAUGAAUACAACCUACUACGCUCA | 0.0107 ± 0.0039 |
| GGAGACCUAUGAUAACAACCUACUAACCUCA | 0.00664 ± 0.002 |
